Data reported in PubChem BioAssay (NCI).
The panel holds about 79,000 compounds, 15% with a hit somewhere; the sample as a whole holds those more often. Calls of active or inactive are those of the source. No stated cut-off is given here; in the data, active means growth inhibition above about 70%; inactive means the rest.

Tests used:
[1] = NCI Yeast Anticancer Drug Screen. Data for the mec2-1 strain (AID 157); conditions: S. cerevisiae mec2-1 strain, active compounds read high
How it was run: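 Readout is yeast growth inhibition, normalised to vehicle-treated controls, in the mec2-1 strain exposed to compound.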

[2] = NCI Yeast Anticancer Drug Screen. Data for the rad14 strain (AID 159);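 further: 0% = growth of vehicle-treated control cultures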; conditions: S. cerevisiae rad14 strain growth inhibition, active compounds read high
How it was run: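 Screen for anticancer potential: a yeast strain altered in DNA damage repair is grown with compound, and reduced growth is quantified against vehicle controls.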

[3] = NCI Yeast Anticancer Drug Screen. Data for the sgs1 mgt1 strain (AID 161);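 further: 0% = growth of cultures given vehicle only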; conditions: S. cerevisiae sgs1 mgt1 strain, active compounds read high
How it was run: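 Growth of a repair-deficient yeast mutant was monitored after compound treatment and expressed as inhibition relative to vehicle-treated cultures.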

[4] = NCI Yeast Anticancer Drug Screen. Data for the CLN2oe strain (AID 163);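 further: 0% = growth of vehicle-only control cultures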; conditions: S. cerevisiae CLN2oe strain, active compounds read high
How it was run: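 Values reflect how much compound exposure reduced yeast growth, referenced to vehicle-exposed cells. Assay organism is a strain with a defined genetic change affecting cell-cycle control.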

[5] = NCI Yeast Anticancer Drug Screen. Data for the cln2 rad14 strain (AID 165);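 further: 0% = growth equal to vehicle treated cultures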; conditions: S. cerevisiae cln2 rad14 strain, active compounds read high
How it was run: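 Relative to vehicle controls, growth inhibition of compound-treated cln2 rad14 yeast was recorded.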

[6] = NCI Yeast Anticancer Drug Screen. Data for the bub3 strain (AID 167); conditions: S. cerevisiae bub3 mutant strain, active compounds read high
How it was run: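 Screening used yeast with an engineered genetic alteration affecting cell cycle control. Compound-exposed cultures were compared with vehicle cultures, and reduced growth was taken as inhibition.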

[7] = NCI Yeast Anticancer Drug Screen. Data for the wt2 strain (AID 169);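 further: 0% = growth of vehicle-treated yeast cultures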; conditions: S. cerevisiae wt2 strain growth inhibition, active compounds read high
How it was run: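 Values express reduction in yeast growth under compound treatment, referenced to vehicle-treated cells.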

[8] = NCI Yeast Anticancer Drug Screen. Data for the mlh1 strain (AID 171);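 further: 0% = growth of vehicle-treated control cultures of the same strain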; conditions: S. cerevisiae mlh1 strain growth inhibition, active compounds read high
How it was run: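 Steps: expose the defined-mutant yeast strain to compound; expose a parallel culture to vehicle; measure growth; express compound effect as inhibition relative to the vehicle culture.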

[9] = NCI Yeast Anticancer Drug Screen. Data for the sgs1 strain (AID 173);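 further: 0% = growth of vehicle-only control cultures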; conditions: S. cerevisiae sgs1 mutant, active compounds read high
How it was run: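 Treat defined-mutant yeast with compound; measure growth; calculate inhibition relative to vehicle-treated cells.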

[10] = NCI Yeast Anticancer Drug Screen. Data for the mlh1 rad18 strain (AID 175); conditions: S. cerevisiae mlh1 rad18 strain growth inhibition, active compounds read high
How it was run: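 Test agents were incubated with a yeast strain of defined genotype (DNA damage repair defect). Inhibition of growth was derived by comparison with vehicle-exposed cultures.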

[11] = NCI Yeast Anticancer Drug Screen. Data for the rad18 strain (AID 177); conditions: S. cerevisiae rad18 mutant growth inhibition, active compounds read high
How it was run: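 A genetically defined yeast mutant impaired in DNA damage repair was treated with test compounds, then its growth was measured against cultures receiving vehicle alone.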

[12] = NCI Yeast Anticancer Drug Screen. Data for the rad52 strain (AID 147);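 further: 0% = growth of vehicle-treated control cultures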; conditions: S. cerevisiae rad52 mutant growth inhibition, active compounds read high
How it was run: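 Screen used a yeast mutant impaired in DNA repair. After compound exposure, growth was measured. Values reflect inhibition compared with vehicle-treated cells.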

[13] = NCI Yeast Anticancer Drug Screen. Data for the wt1 strain (AID 149);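 further: 0% = growth of vehicle-treated wt1 cultures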; conditions: S. cerevisiae wt1 strain (SPY 50644) growth inhibition, active compounds read high
How it was run: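 Using yeast strain wt1, compound-induced growth inhibition was determined against vehicle-treated cultures.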

[14] = NCI Yeast Anticancer Drug Screen. Data for the rad50EPP+ strain (AID 151);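 further: 0% = growth of vehicle-treated control cultures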; conditions: S. cerevisiae rad50 mutant strain, active compounds read high
How it was run: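 Exposing the rad50EPP+ strain to each compound, growth was compared with vehicle-only cultures to give inhibition.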

[15] = NCI Yeast Anticancer Drug Screen. Data for the mgt1 strain (AID 153); conditions: S. cerevisiae mgt1 mutant growth inhibition, active compounds read high
How it was run: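 Genetically defined yeast (mgt1) treated with compound; inhibition of growth expressed against vehicle-treated controls.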

[16] = NCI Yeast Anticancer Drug Screen. Data for the rad50 strain (AID 155);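 further: 0% = growth of vehicle-only cultures of the same strain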; conditions: S. cerevisiae rad50 strain growth inhibition, active compounds read high
How it was run: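 Relative growth inhibition (compound vs vehicle) was measured in yeast with a defined repair-gene alteration.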

[17] = at 5.0 µM (retest, dose inferred, filed as 0.5)
[18] = at 50.0 µM (retest, dose inferred, filed as 5.0)

Measured: growth inhibition

C/C(=N\Nc1ccc([N+](=O)[O-])cc1[N+](=O)[O-])c1sc(-n2nc(-c3ccccc3)cc2-c2ccccc2)nc1C
active: [3]; at 50.0 µM 75.3% | [6]; [18] 74% | [6]; at 50.0 µM 79% | [10]; at 50.0 µM 79.3%
inactive: [1]; [17] 0% | [1]; at 11.0 µM 15% | [1]; at 33.0 µM 22% | [1]; [18] 16% | [1]; at 50.0 µM 66% | [1]; at 100.0 µM 34% | [2]; at 1.2 µM -7% | [2]; at 3.7 µM -13% | [2]; at 11.0 µM -15% | [2]; at 33.0 µM -9% | [2]; at 100.0 µM -6% | [3]; [17] 11% | [3]; [18] 57% | [4]; at 1.2 µM 8% | [4]; at 3.7 µM 12% | [4]; at 11.0 µM 9% | [4]; at 33.0 µM 18% | [4]; at 100.0 µM 26% | [5]; [17] 29% | [5]; [18] 34% | [5]; at 50.0 µM 61.6% | [6]; at 1.2 µM 15% | [6]; at 3.7 µM 25% | [6]; [17] 31% | [6]; at 11.0 µM 46% | [6]; at 33.0 µM 42% | [6]; at 100.0 µM 62% | [7]; at 1.2 µM -21% | [7]; at 3.7 µM -22% | [7]; at 11.0 µM -25% | [7]; at 33.0 µM -11% | [7]; at 100.0 µM 68% | [8]; at 1.2 µM 1% | [8]; at 3.7 µM -15% | [8]; at 11.0 µM -16% | [8]; at 33.0 µM 5% | [8]; at 100.0 µM 25% | [9]; at 1.2 µM 0% | [9]; at 3.7 µM 6% | [9]; at 11.0 µM 13% | [9]; at 33.0 µM 11% | [9]; at 100.0 µM 25% | [10]; [17] 24% | [10]; [18] 60% | [11]; at 1.2 µM -9% | [11]; at 3.7 µM 11% | [11]; at 11.0 µM 14% | [11]; at 33.0 µM 24% | [11]; at 100.0 µM 36%

CC(C)(C)CC(C)(C)c1cc(O)c(O)c(CN2CCCCC2)c1
inactive: [12]; at 1.2 µM -2% | [12]; at 3.7 µM -3% | [12]; at 11.0 µM 1% | [12]; at 33.0 µM 12% | [12]; at 100.0 µM 32% | [13]; at 1.2 µM 0% | [13]; at 3.7 µM 1% | [13]; at 11.0 µM 4% | [13]; at 33.0 µM 10% | [13]; at 100.0 µM 7% | [14]; at 1.2 µM -5% | [14]; at 3.7 µM -6% | [14]; at 11.0 µM -12% | [14]; at 33.0 µM -14% | [14]; at 100.0 µM -11% | [15]; at 1.2 µM -1% | [15]; at 3.7 µM -1% | [15]; at 11.0 µM 0% | [15]; at 33.0 µM 3% | [15]; at 100.0 µM 67% | [16]; at 1.2 µM -1% | [16]; at 3.7 µM 0% | [16]; [17] 5% | [16]; at 11.0 µM 9% | [16]; at 33.0 µM 9% | [16]; [18] 54% | [16]; at 100.0 µM 25% | [1]; at 1.2 µM 0% | [1]; at 3.7 µM 1% | [1]; [17] 16% | [1]; at 11.0 µM 2% | [1]; at 33.0 µM 7% | [1]; [18] 11% | [1]; at 50.0 µM 57.9% | [1]; at 100.0 µM 24% | [2]; at 1.2 µM -1% | [2]; at 3.7 µM 2% | [2]; at 11.0 µM 10% | [2]; at 33.0 µM 30% | [2]; at 100.0 µM 68% | [3]; [17] -5% | [3]; [18] 35% | [3]; at 50.0 µM 57.4% | [4]; at 1.2 µM -3% | [4]; at 3.7 µM 1% | [4]; at 11.0 µM 0% | [4]; at 33.0 µM 9% | [4]; at 100.0 µM 49% | [5]; [17] -22% | [5]; [18] 13% | [6]; at 1.2 µM -3% | [6]; at 3.7 µM 2% | [6]; [17] -13% | [6]; at 11.0 µM -30% | [6]; at 33.0 µM 17% | [6]; [18] 59% | [6]; at 100.0 µM 27% | [7]; at 1.2 µM -2% | [7]; at 3.7 µM -1% | [7]; at 11.0 µM 1% | [7]; at 33.0 µM 11% | [7]; at 100.0 µM 39% | [8]; at 1.2 µM 3% | [8]; at 3.7 µM 3% | [8]; at 11.0 µM 4% | [8]; at 33.0 µM -24% | [8]; at 100.0 µM 55% | [9]; at 1.2 µM 1% | [9]; at 3.7 µM 1% | [9]; at 11.0 µM 7% | [9]; at 33.0 µM 24% | [9]; at 100.0 µM 63% | [10]; [17] 3% | [10]; [18] 45% | [10]; at 50.0 µM 65% | [11]; at 1.2 µM 5% | [11]; at 3.7 µM 3% | [11]; at 11.0 µM -38% | [11]; at 33.0 µM 28% | [11]; at 100.0 µM 62%
active: [16]; at 50.0 µM 71.8% | [5]; at 50.0 µM 73.7% | [6]; at 50.0 µM 78.6%

NC(=S)NC(=S)Nc1ccccc1
active: [15]; at 100.0 µM 80% | [16]; at 100.0 µM 79% | [2]; at 100.0 µM 93% | [3]; at 50.0 µM 82.5% | [8]; at 100.0 µM 85% | [9]; at 100.0 µM 95% | [10]; at 50.0 µM 77% | [11]; at 100.0 µM 95%
inactive: [12]; at 1.2 µM -7% | [12]; at 3.7 µM -4% | [12]; at 11.0 µM -3% | [12]; at 33.0 µM 1% | [12]; at 100.0 µM 23% | [13]; at 1.2 µM -6% | [13]; at 3.7 µM -5% | [13]; at 11.0 µM -6% | [13]; at 33.0 µM 0% | [13]; at 100.0 µM 16% | [14]; at 1.2 µM -6% | [14]; at 3.7 µM -10% | [14]; at 11.0 µM -12% | [14]; at 33.0 µM -12% | [14]; at 100.0 µM -10% | [15]; at 1.2 µM -6% | [15]; at 3.7 µM -3% | [15]; at 11.0 µM 2% | [15]; at 33.0 µM 16% | [16]; at 1.2 µM 0% | [16]; at 3.7 µM -47% | [16]; [17] -1% | [16]; at 11.0 µM 18% | [16]; at 33.0 µM 5% | [16]; [18] 2% | [16]; at 50.0 µM 23.5% | [1]; at 1.2 µM -4% | [1]; at 3.7 µM -2% | [1]; [17] -2% | [1]; at 11.0 µM 2% | [1]; at 33.0 µM 8% | [1]; [18] 10% | [1]; at 50.0 µM 38.5% | [1]; at 100.0 µM 62% | [2]; at 1.2 µM -6% | [2]; at 3.7 µM -3% | [2]; at 11.0 µM 0% | [2]; at 33.0 µM 8% | [3]; [17] -3% | [3]; [18] 49% | [4]; at 1.2 µM -19% | [4]; at 3.7 µM -22% | [4]; at 11.0 µM -16% | [4]; at 33.0 µM -18% | [4]; at 100.0 µM -13% | [5]; [17] -25% | [5]; [18] 8% | [5]; at 50.0 µM 68.7% | [6]; at 1.2 µM -11% | [6]; at 3.7 µM -13% | [6]; [17] -13% | [6]; at 11.0 µM -14% | [6]; at 33.0 µM -8% | [6]; [18] 18% | [6]; at 50.0 µM 34.6% | [6]; at 100.0 µM 34% | [7]; at 1.2 µM -5% | [7]; at 3.7 µM 6% | [7]; at 11.0 µM -1% | [7]; at 33.0 µM 1% | [7]; at 100.0 µM 42% | [8]; at 1.2 µM -3% | [8]; at 3.7 µM 0% | [8]; at 11.0 µM 4% | [8]; at 33.0 µM 17% | [9]; at 1.2 µM 2% | [9]; at 3.7 µM 9% | [9]; at 11.0 µM 24% | [9]; at 33.0 µM 44% | [10]; [17] -1% | [10]; [18] 31% | [11]; at 1.2 µM -3% | [11]; at 3.7 µM -1% | [11]; at 11.0 µM 3% | [11]; at 33.0 µM 21%
